Calls of active or inactive are those of the source. The calls were made as follows: active = hit-call score of the fitted dose curve at least 0.9, where 1 is the maximum; inactive = score below 0.9.
Experiments:
[1] = CCTE_Harrill_HTTr_Viability_PRF_DMEM_6hr: (Pilot) CCTE's 6-hour Cell Viability Assessment for the High-Throughput Transcriptomics (HTTr) Platform, in MCF-7 cells cultured phenol red-free DMEM + 10% charcoal-stripped fetal bovine serum, Harrill Lab (AID 2283976)
Procedure, shortened: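 MCF-7 cells in phenol red-free DMEM with 10% charcoal-stripped FBS exposed 6 hours to an eight-point dilution series. Propidium iodide exclusion imaged; curves fitted bidirectionally against DMSO.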

[2] = CCTE_Harrill_HTTr_Viability_PRF_DMEM_12hr: (Pilot) CCTE's 12-hour Cell Viability Assessment for the High-Throughput Transcriptomics (HTTr) Platform, in MCF-7 cells cultured in phenol red-free DMEM + 10% charcoal-stripped fetal bovine serum, Harrill Lab (AID 2283977)
Text: (§1) This is a cell-based assay that evaluates cell viability using high content imaging to evaluate membrane integrity using propidium iodide dye exclusion in a 384 well format.One of seven assay components measured from the CCTE_Harrill_HTTr_Viability assay. This was part of a pilot experiment. This is a cell-based assay that evaluates cell viability in MCF-7 cells cultured in phenol red-free DMEM + 10% charcoal-stripped fetal bovine serum. High content imaging is used to evaluate membrane integrity using propidium iodide dye exclusion. Measurements are taken at 12 hours after chemical dosing in 384-well format.The assay component endpoint CCTE_Harrill_HTTr_Viability_PRF_DMEM_12hr was analyzed with bidirectional fitting relation to DMSO as the negative control and baseline of activity. Using a type of viability reporter to understand changes in cytotoxicity, gain-of-signal activity can be used to evaluate membrane integrity using propidium iodide dye exclusion. To generalize the intended target to other relatable targets, this assay endpoint is annotated to cell cycle, where the subfamily is cytotoxicity.
(§2) Chemicals were tested in MCF7 cells in an eight point dilution series with a twelve hour exposure duration.

[3] = CCTE_Harrill_HTTr_Viability_PRF_DMEM_24hr: (Pilot) CCTE's 24-hour Cell Viability Assessment for the High-Throughput Transcriptomics (HTTr) Platform, in MCF-7 cells cultured in phenol red-free DMEM + 10% charcoal-stripped fetal bovine serum, Harrill Lab (AID 2283980)
Text: as §1, with “24” for “12”, “CCTE_Harrill_HTTr_Viability_PRF_DMEM_24hr” for “CCTE_Harrill_HTTr_Viability_PRF_DMEM_12hr”
Chemicals were tested in MCF7 cells in an eight point dilution series with a twenty-four hour exposure duration.

[4] = CCTE_Harrill_HTTr_Apoptosis_DMEM_6hr: (Pilot) CCTE's 6-hour Apoptosis Assessment for the High-Throughput Transcriptomics (HTTr) Platform, in MCF-7 cells cultured in DMEM + 10% fetal bovine serum, Harrill Lab (AID 2283981)
Procedure, shortened: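 Caspase-3/7 activation read by high content imaging with CellEvent Caspase 3/7 Green in MCF-7 cells (DMEM + 10% FBS), 6 h after dosing; eight-point dilution series. Bidirectional fitting relative to DMSO baseline.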

[5] = CCTE_Harrill_HTTr_Apoptosis_DMEM_12hr: (Pilot) CCTE's 12-hour Apoptosis Assessment for the High-Throughput Transcriptomics (HTTr) Platform, in MCF-7 cells cultured in DMEM + 10% fetal bovine serum, Harrill Lab (AID 2283982)
Text: This is a cell-based assay that evaluates apoptosis using high content imaging to evaluate activation of caspase-3/7 using the CellEvent Caspase 3/7 Green detection reagent in 384-well format.One of seven assay components measured from the CCTE_Harrill_HTTr_Apoptosis assay. This was part of a pilot experiment. This is a cell-based assay that evaluates apoptosis in MCF-7 cells cultured in DMEM + 10% fetal bovine serum. High content imaging is used to evaluate activation of caspase-3/7 using the CellEvent Caspase 3/7 Green detection reagent. Measurements are taken at 12 hours after chemical dosing in 384-well format.The assay component endpoint CCTE_Harrill_HTTr_Apoptosis_DMEM_12hr was analyzed with bidirectional fitting relation to DMSO as the negative control and baseline of activity. Using a type of viability reporter, gain-of-signal activity can be used to evaluate activation of caspase-3/7 using the CellEvent Caspase 3/7 Green detection reagent to understand changes in apoptosis. To generalize the intended target to other relatable targets, this assay endpoint is annotated to cell cycle, where the subfamily is apoptosis.
as §2

[6] = CCTE_Harrill_HTTr_Apoptosis_DMEM_24hr: (Pilot) CCTE's 24-hour Apoptosis Assessment for the High-Throughput Transcriptomics (HTTr) Platform, in MCF-7 cells cultured in DMEM + 10% fetal bovine serum, Harrill Lab (AID 2283983)
Procedure, shortened: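 MCF-7 cells in DMEM + 10% FBS, eight-point dilution series, 24 h exposure. Caspase-3/7 activation imaged by high-content imaging with CellEvent Caspase 3/7 Green. Bidirectional curve fitting against DMSO baseline.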

[7] = CCTE_Harrill_HTTr_Apoptosis_PRF_DMEM_6hr: (Pilot) CCTE's 6-hour Apoptosis Assessment for the High-Throughput Transcriptomics (HTTr) Platform, in MCF-7 cells cultured phenol red-free DMEM + 10% charcoal-stripped fetal bovine serum, Harrill Lab (AID 2283984)
Procedure, shortened: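 MCF-7 cells in phenol red-free DMEM + 10% charcoal-stripped FBS, eight-point dilution series, 6 h exposure. Caspase-3/7 activation imaged by high-content imaging with CellEvent Caspase 3/7 Green; bidirectional fit versus DMSO baseline.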

[8] = CCTE_Harrill_HTTr_Apoptosis_PRF_DMEM_24hr: (Pilot) CCTE's 24-hour Apoptosis Assessment for the High-Throughput Transcriptomics (HTTr) Platform, in MCF-7 cells cultured in phenol red-free DMEM + 10% charcoal-stripped fetal bovine serum, Harrill Lab (AID 2283986)
Procedure, shortened: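 MCF-7 cells in phenol red-free DMEM with 10% charcoal-stripped FBS, exposed 24 h across an eight-point dilution series. Caspase-3/7 activation imaged with CellEvent Green by high content imaging; bidirectional fitting against DMSO.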

Measured: AC50

CCCCc1oc2ccccc2c1C(=O)c1cc(I)c(OCCN(CC)CC)c(I)c1
active: [2] 39.5 µM | [3] 70.4 µM | [6] 81.6 µM | [8] 74.5 µM
inactive: all other assays above

Reference: PubChem BioAssay (EPA / NIEHS)
